The text below walks through data of PubChem BioAssay (NCATS).

The structures appear in SMILES notation. Results filed as inconclusive are left out. A number with no mark means an inactive call. The source made the active and inactive calls. Calls come from the whole dose curve; as a rule, active = well fitted inhibition curve with a large enough effect; inconclusive = small, poorly fitted or top-dose-only effect; inactive = flat fitted curve, though single readings scatter.
Potency is the fitted concentration of half-maximal effect.

A short description of the assay: BET inhibitor-based combinations targeting novel dependencies in MECOM-rearranged (r) AML: AML-191 cell line (AID 2202236; note: nearly all actives have a fitted effect of over 35% in size;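 for viability (% of control): plate controls were vehicle wells for no effect and wells without cells for full effect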). The settings on record: AML-191 viability, CellTiter-Glo luminescence, 48 h; series mostly up to 46 µM. An excerpt: Ecotropic viral insertion site 1 (EVI1) is located on chromosome 3q26.2 as part of the MECOM (MDS and EVI1 complex) locus. Under normal hematopoiesis, EVI1 is a regulator of hematopoietic stem cell maintenance and self-renewal and EVI1 levels decrease as the cells differentiate. In approximately 5-10% of de novo acute myeloid leukemia (AML) EVI1 is aberrantly expressed, including Chromosomal inv(3)(q21;q26.2) or t(3;3)(q21;q26.2) alterations (MECOM-r) that account for about 50% of AML with EVI1 overexpression 31. AMLs with high levels of EVI1 have a poor prognosis and an overall survival time averaging between 10-14 months. EVI1 overexpression confers resistance in leukemia cells, highlighting the need to develop new targeted therapies for EVI1 overexpressing AMLs.
Here, we performed an unbiased chemical drug screening by evaluating the single agent activity of a collection of 2,480 oncology-focused, approved and investigational drugs (NCATS Mechanism Interrogation Plates, MIPE v5.0) against a panel of seven AML cell lines. These included four MECOM-r cell-lines (AML-191, AML-194, UCSD-AML1 and HNT-34) and three non-MECOM-r AMLs (MV4-11, OCI-AML3 and SET-2). Exploiting the mechanistic redundancy built in the library, we identified target-level sensitivities in MECOM-r AML cells and relative activity as compared to other AML subtypes.
A collection of 2480 mechanistically annotated dugs (MIPE v5.0) was used to screen four 3q26.2 rearranged AML cell lines and three non-3q26.2 rearranged AML cell lines. This library purposely exploits redundancy by including multiple inhibitors of key onco-targets, while simultaneously encompassing mechanistic diversity, targeting more than 800 distinct mechanisms of action. Briefly, cells were seeded in 5 uL of growth media using a Multidrop Combi dispenser into 1536 well white polystyrene tissue culture treated plates (Corning) at a density of 500cells/well. For each cell-line, for each of the 2480 drugs in MIPE v5.0 library, an 11-point dose curve was generated via a 1536 pin-tool. Plates were incubated for 48 hr at standard incubator conditions, covered by a stainless steel gasketed lid to prevent evaporation. Cell viability was determined by luminescence based, Cell Titer Glo assay (Promega). In detail, 3 uL of Cell Titer Glo were added to each well and plates were incubated at room temperature for 15 min with a stainless-steel lid in place. Luminescence readings were taken using a Viewlux (PerkinElmer) with a 2 s exposure time per plate. Compound dose-response curves were normalized to DMSO and empty well controls on each plate. Quantitative drug activity data from dose-response curves was determined utilizing area Under the Curve (AUC) and Z-transformed AUC (Z-AUC, a mean-centering transformation applied to each individual cell-line screened).
For the compound `CN1C(N)=N[C@](C)(c2cc(NC(=O)c3ccc(F)cn3)ccc2F)CS1(=O)=O`, the Potency entry was “inactive”.

Take `c1ccc(-c2cc(CCC3CCNCC3)c3ccccc3n2)cc1`: the Potency was 20.9 µM (active).

On to `O=S(=O)(c1cccc2cnccc12)N1CCCNCC1`, for which the Potency entry was “inactive”.

`O=C(Nc1cccc(Nc2ncc(Br)c(NCCc3cnc[nH]3)n2)c1)N1CCCC1`: the Potency was 5.25 µM (active).

Take `C#CCN(C)CC1=Cc2ccccc2Oc2ccccc21`: the Potency entry is “inactive”.

As to `Nc1nc(=S)c2[nH]cnc2[nH]1`, the Potency is 0.833 µM (active).

`O=c1c(-c2ccc(O)cc2)coc2c([C@@H]3O[C@H](CO)[C@@H](O)[C@H](O)[C@H]3O)c(O)ccc12`: the Potency result was “inactive”.

For the compound `O=C(O)CCNc1cc(N2CCc3ccccc3CC2)nc(-c2cccnc2)n1`, the Potency result is “inactive”.

Turning to `O=C(c1ccc(/C=C/c2n[nH]c3ccccc23)cc1)N1CCNCC1`, the Potency is 2.95 µM (active).

In the case of `CO[C@H]1/C=C/O[C@@]2(C)Oc3c(C)c(O)c4c(O)c(c(/C=N/N5CCN(C)CC5)c(O)c4c3C2=O)NC(=O)/C(C)=C\C=C\[C@H](C)[C@H](O)[C@@H](C)[C@@H](O)[C@@H](C)[C@H](OC(C)=O)[C@@H]1C`, the Potency entry is “inactive”.

As to `COc1cc(C(=O)NC(N)=Nc2ccc(C)c(NC(=O)c3ccc(-c4ccccc4)cc3)c2)cc(OC)c1OC`, the Potency is 18.6 µM (active).

With `COc1cc2ncn(-c3cc(OCc4ccccc4C(F)(F)F)c(C(N)=O)s3)c2cc1OC`, the Potency was 1.48 µM (active).

Consider `O=C(NO)c1ccc(C2=Nc3ccccc3Oc3ccccc32)cc1`, for which the Potency is 3.32 µM (active).

For the compound `CCCCCCCCCCCC(CC1OC(=O)C1CCCCCC)OC(=O)C(CC(C)C)NC=O` (stereo not given), the Potency result was “inactive”.

On to `Nc1cccc2c1CN([C@H]1CCC(=O)NC1=O)C2=O`, for which the Potency result was “inactive”.

In the case of `C=CC[N+]1([C@H]2C[C@H]3[C@@H]4CC[C@H]5C[C@H](O)[C@@H](N6CCOCC6)C[C@]5(C)[C@H]4CC[C@]3(C)[C@H]2OC(C)=O)CCCC1`, the Potency entry is “inactive”.

As for `O=C(C[C@@H]1C/C=C\CCC(=O)O[C@H](c2ccccc2)CNC1=O)NCc1ccc(Cl)cc1`, the Potency entry is “inactive”.

Regarding `O=C(/C=C/c1ccc(/C=C/C(=O)Nc2ccc(C3=NCCN3)cc2)cc1)Nc1ccc(C2=NCCN2)cc1`, the viability (% of control) was 109% [at 5.12 µM].

For `COC(C)(C)CCn1nc(Nc2c(C)cccc2C)c2cnc(Nc3ccc(OCCN4CCCC4)c(F)c3)nc21`, the Potency was 14.8 µM (active).

For `N#Cc1cccnc1N1CCN(C(=O)c2cccc(Cc3n[nH]c(=O)c4ccccc34)c2)CC1`, the Potency was 0.118 µM (active).

Consider `C=C1/C(=C/C=C2\CCCC3(C)[C@@H]([C@H](C)/C=C/C=C/C(O)(CC)CC)CC[C@@H]23)C[C@@H](O)C[C@@H]1O` (stereo not given in full), for which the Potency is 26.3 µM (active).

In the case of `COc1ccc(-c2oc3c(CC=C(C)C)c(OC4O[C@H](CO)[C@@H](O)[C@H](O)[C@H]4O)cc(O)c3c(=O)c2OC2O[C@@H](C)[C@H](O)[C@@H](O)[C@H]2O)cc1` (stereo not given in full), the Potency entry was “inactive”.

On to `CCn1cc(-c2ccnc3[nH]c(-c4cccc(CN(C)C)c4)cc23)c(-c2ccc(NC(=O)N(C)C)cc2)n1`, for which the Potency was 5.25 µM (active).

`C=C1C(=O)O[C@H]2C[C@H](C)C(/C=C/C(C)=O)=CC[C@H]12`: the Potency was 2.35 µM (active).

For `COC(=O)c1ccc([C@H]2c3[nH]c4ccccc4c3C[C@H](C(=O)OC)N2C(=O)CCl)cc1`, the Potency was 0.132 µM (active).

As for `CC1(C)SCCN(S(=O)(=O)c2ccc(OCC#CCO)cc2)[C@H]1C(=O)NO`, the Potency result was “inactive”.

`C[C@H](NC(=O)[C@H]1NCC[C@@H]1O)c1ccc(-c2noc(CCC3CCCC3)n2)cc1`: the Potency was 20.9 µM (active).

Consider `CC[C@@]1(O)C(=O)OCc2c1cc1n(c2=O)Cc2c-1nc1ccccc1c2CCNC(C)C`, for which the Potency was 0.0118 µM (active).

On to `Cc1cc(C(=O)Nc2cc(Nc3ccc4c(/C=C/c5ccccn5)n[nH]c4c3)ccc2F)n(C)n1`, for which the Potency was 16.6 µM (active).

On to `CCC[C@@H]1C[C@@H](C(=O)N[C@@H]([C@H]2O[C@H](SC)[C@H](O)[C@@H](O)[C@H]2O)[C@H](C)Cl)N(C)C1`, for which the Potency entry was “inactive”.

Turning to `Cc1cc(-c2nc3cc(F)ccc3s2)ccc1NC(=O)[C@@H](N)CCCCN`, the Potency is 16.6 µM (active).

Take `COc1ccc(-c2oc3ncnc(N)c3c2-c2ccc(NC(=O)Nc3cc(C(F)(F)F)ccc3F)cc2)cc1`: the Potency is 8.33 µM (active).

On to `CC(C)(c1ccc(OCC(O)CO)cc1)c1ccc(OCC(O)CCl)cc1` (stereo not given), for which the Potency entry was “inactive”.

`O=c1cc(O)c(Cl)c[nH]1`: the Potency result is “inactive”.

Regarding `COc1cc2nc(-c3ccc(N4CCN(C)CC4)cc3)nc(NCCN3CCOCC3)c2cc1OC`, the Potency was 9.34 µM (active).

On to `CS(=O)(=O)c1ccc(-c2cnc(NCc3ccco3)n3cnnc23)cc1`, for which the Potency entry was “inactive”.

As to `CN[C@@H]1[C@@H](O)[C@@H](O[C@@H]2[C@@H](O)[C@H](O[C@H]3O[C@H](CN)[C@@H](O)[C@H](O)[C@H]3O)[C@@H](N)C[C@H]2NC(=O)C(O)CN)OC[C@]1(C)O` (stereo not given in full), the Potency entry is “inactive”.

In the case of `CN1N=C(N)c2cn([C@@H]3O[C@H](COP(=O)(O)O)[C@@H](O)[C@@H]3O)c3ncnc1c23`, the Potency was 2.35 µM (active).

For `O=[N+]([O-])c1ccc(O)c2ncccc12`, the Potency was 8.33 µM (active).

In the case of `COc1cc2c(Oc3ccc4[nH]c(C)cc4c3F)ccnc2cc1OCC1(N)CC1`, the Potency was 7.42 µM (active).
